# Reference: ChEMBL document CHEMBL4888484, “Replenishing the malaria drug discovery pipeline: Screening and hit evaluation of the MMV Hit Generation Library 1 (HGL1) against asexual blood stage Plasmodium falciparum ,using a nano luciferase reporter read-out” (2022)
# The campaign covered roughly 4,800 compounds. About 410 (8.5%) showed an effect of 50% or more. The full list was thinned out, with strong results kept by preference.
# System: Plasmodium falciparum
# Assay: Confirmatory screen in NF54 pLDH assay, in single point, at 2uM, 72h
# Format: functional, Erythrocyte
# Settings: timepoint 72 hour
row,Compound,% Inhibition
1,Cn1cncc1CC(=O)Nc1ccnc(NC(=O)OC(C)(C)C)c1,100%
2,O=C(CCC1CCCCC1)Nc1ncccn1,-9%
3,NC(=O)N1CCC[C@H]1C(=O)NC1CC(=O)N(C2CC2c2ccccc2)C1 (stereo not given in full),8%
4,COC1(C)CN(c2cnc(C#N)cn2)C1,2%
5,O=C(COc1ccc(Cl)cc1)N1CC(n2cnnc2C2CC2)C1,-4%
6,CCc1ccc(NC(=O)c2sc3nc(C)c(C(=O)Nc4ccc(C)cc4C)c(-c4ccccc4Cl)c3c2N)cc1,5%
7,O=C(c1cn[nH]c1-c1ccccc1)N1CCCCCC1,1%
8,COc1c(Cl)cc(Cl)cc1C#N,-17%
9,O=C(CN1CCOC2CCCCC21)N1CCOC2CCCCC21 (stereo not given),-9%
10,CC(C1Cc2ccccc2O1)N(C)Cc1nccn1S(=O)(=O)N(C)C (stereo not given),-8%
11,Cn1c(-c2ccc(Cl)c(Cl)c2)c[n+](CC(=O)c2ccc(-c3ccccc3)cc2)c1N,9%
12,COc1cc(C(C)(C)C)c(OCC(=O)N(c2ccccc2)c2ccccc2)cc1C(C)(C)C,7%
13,CC[C@@](C)(C(=O)NC1CCCC1)N(Cc1ccco1)C(=O)c1ccc2c(c1)OCO2,-9%
14,CC(C)c1c2cc3c(cc2nn1-c1ccccc1)OCCO3,-11%
15,O=S(=O)(c1cccnc1)N(CC1CCCCC1)c1cnccn1,10%
16,N#Cc1c(-c2ccccc2)cc(-c2ccccc2)n(C(=O)c2ccc(F)cc2)c1=O,9%
17,CCOc1nc(C)nc2cc(-c3ccccc3)n(Cc3ccccc3)c12,13%
18,COc1ccc(CNC(=O)Nc2ccc3c(c2)N(C(=O)c2ccccc2)CCC3)cc1OC,11%
19,Cc1cc(NC(=O)c2ccccn2)n(-c2nc3ccccc3o2)n1,93%
20,CN1CCC[C@H](C(=O)Nc2nc(C3CC3)cs2)C1,-2%
21,CCOc1cc(Cl)c(Cl)c(C#N)c1OC(C)=O,6%
22,Cc1nn(CC2(O)CCCCC2)c(=O)c(C#N)c1C,-10%

row,Compound,% Inhibition
1,Brc1ccc2c(c1)C1CCCCC1N2 (stereo not given),9%
2,CCOc1cc(CNc2cccc3ccccc23)cc(Br)c1OCC(=O)NC(C)(C)C,91%
3,Cc1ccccc1S(=O)(=O)N1CCN(c2c(C)n(-c3ccccc3)c(=O)n(CC(C)C)c2=O)CC1,14%
4,Cn1ccnc(N[C@@H](COc2ccccc2F)c2ccccc2)c1=O,3%
5,CC1(C)CCC(Nc2ccc(C(N)=O)nn2)CC1,92%
6,O=C(C[C@H]1CCC(=O)N(Cc2ccccc2)CC1)NC1CCN(Cc2ccccc2)CC1,6%
7,CCOC(=O)c1cnn(C)c1S(=O)(=O)N1CCCCC1,2%
8,Cc1cc(S(=O)(=O)NC[C@H]2CCCCN2)sc1C,-6%
9,CN1c2ccccc2C(=O)N[C@@H]1c1ccccc1OCc1ccccc1,-4%
10,COC(=O)[C@@H]1[C@@H](NC(=O)C2CCCC2)CCN1C(C)=O,1%
11,N#Cc1c(CN2CCOCC2)cc(=O)n2c1[nH]c1ccccc12,0%
12,Cc1nc2nnnn2c(C)c1C/C=C/c1ccccc1,8%
13,C#CCNC(=O)[C@H](C#N)c1nc(C)c(C)s1,10%
14,c1coc([C@H](CNC2CCCC2)N2CCCC2)c1,-12%
15,CC(=O)Nc1cccc(NC(=O)[C@H]2CC[C@H](Cn3c(O)nc4ccccc4c3=O)CC2)c1,5%
16,COc1cccc(N2C(=O)N[C@H](C)C2=O)c1,15%
17,O=S1(=O)c2ccccc2N=NN1Cc1ccc(Cl)cc1,-19%
18,Cc1ccc(C2C(C(=O)N3CCC(C)CC3)CCC(=O)N2C)cc1 (stereo not given),-1%
19,Cc1cc2nnc(-c3nc4ccccc4[nH]3)c(N)n2n1,-2%
20,O=C(c1cc(-c2ccncc2)on1)N1CCOC2(CCCCCC2)C1,8%
21,CCN1C(=O)c2ccccc2N2C(=O)CC[C@@]12C(=O)Nc1cccc(OC)c1,96%
22,Cc1cc(Br)ccc1CN(C)S(C)(=O)=O,-4%

row,Compound,% Inhibition
1,CC1(C)CC(=O)C2(Cc3ccccc3N3CCN(Cc4ccccc4)C[C@H]32)C(=O)C1,12%
2,Oc1csc(Cc2nc(C(F)(F)F)cs2)n1,-4%
3,COC(=O)c1cccc(C#Cc2cccc(NC(=O)c3cnc(C)cn3)c2)c1,-9%
4,CC(C)N1CCN(C(=O)CN2N=C(c3nc(-c4ccccc4)no3)CCC2=O)CC1,2%
5,COc1ccc(-c2cc(-c3ccccc3)nc(N3CCC(C)CC3)n2)cc1,43%
6,CN(Cc1ccsc1)C(=O)c1cc2ccccc2[nH]1,17%
7,N#CC(c1ccc(Cl)cc1)N1N=C(c2ccccc2)CC1c1ccccc1 (stereo not given),10%
8,CCC(C(=O)Nc1ccc2c(c1)CN(CCc1ccc(OC)c(OC)c1)C(=O)C(C)O2)c1ccccc1 (stereo not given),100%
9,Cc1cccc(NC(=O)CCC(=O)OCC(F)(F)C(F)F)c1C,1%
10,CCN(C)C1(CNC(=O)c2ccc(-c3cc(F)ccc3O)cc2)CCCC1,11%
11,c1cn(C[C@@H]2CCCN2c2nc(C3CCCC3)ns2)nn1,-8%
12,CCN(CC)C(=O)c1cnc2snc(C)c2c1N1CCC(C(=O)Nc2c(C)cc(C)cc2C)CC1,34%
13,NCc1cccc(C(=O)N2CCc3cc4ccc3[C@@H]2c2cccc(c2)OCCCNC(=O)c2cc(ccc2O)O4)c1,98%
14,CC[C@@H](C(N)=O)N1CCN(Cc2nc(-c3cccs3)no2)CC1,7%
15,CCc1nc(C(=O)N2C[C@@H]3CCCN(C(=O)c4coc(CC)n4)[C@@H]3C2)co1,0%
16,COc1ccc(CNCc2ccc(C)cc2)cc1Cn1ccnc1,69%
17,N#CCC(=O)NC1CCC(CC2CCC(NC(=O)CC#N)CC2)CC1 (stereo not given),-2%
18,COc1ccc(C2=NN(C(C#N)c3cccc(OC)c3O)C(c3ccccc3)C2)cc1 (stereo not given),3%
19,COc1ccc(CN(C)[C@H]2CCc3nn(C)c(=O)n3CC2)c(Cl)c1OC,1%
20,O=c1[nH]c(=O)n(S(=O)(=O)c2ccccc2)cc1F,87%
21,CCNC(=O)c1nc(-c2ccncc2)cs1,-16%
